For eight substances, cross-linked residues results are on record in article PMC11442847.

Among the targets are ATP1B3 (UniProt P54709); DIP2B (UniProt Q9P265); INPP5F (UniProt Q9Y2H2); ITPR2 (UniProt Q14571); NMI (UniProt Q13287); S100A6 (UniProt P06703); SLC44A1 (UniProt Q8WWI5); WAC (UniProt Q9BTA9).
Assay in all cases: cross-linking mass spectrometry
Holding throughout (conditions): DSSO, not determined

For the substance PLS3, P13797, the cross-linked residues result with ATP1B3 is listed as “K42 - K182”.
With PLK3, Q9H4B4, the cross-linked residues result with DIP2B is “K217 - K118”.
For B2M, P61769, the cross-linked residues result with INPP5F is reported as “K39 - K352”.
For the substance OAS2, P29728, the cross-linked residues result with ITPR2 was “K388 - K954”.
For the substance RNASEH1, O60930, the cross-linked residues entry with NMI is “K236 - K156”.
For the substance TPD52L2, O43399, the cross-linked residues result with S100A6 is reported as “K175 - K47”.
Turning to KNTC1, P50748, the cross-linked residues result with SLC44A1 is “K859 - K145”.
On to CENPN, Q96H22, for which the cross-linked residues result with WAC was “K245 - K175”.
